Reference: PubChem BioAssay AID547 (Emory University Molecular Libraries Screening Center, 2006)
Screen size: about 1,300 compounds; about 10 (0.8%) were called active. Only a selection was taken, and actives are over-represented in it overall. Values without a mark were called inactive. The rule behind the calls is not given here.

These compounds were tested against Chaperone protein DnaK (Escherichia coli (strain K12)) (UniProt P0A6Y8) (assay: blockers of bacterial DnaK function – luminescence, E. coli K12, primary screen (AID 547;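 note: tested at 10 µM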)). Details: DnaK chaperone assay, luminescence read-out; active compounds read low.

SMILES	luminescence
CCOC(=O)C12CC1/C(=N/O)c1ccccc1O2 (stereo not given)	2.4e+06 cps
COCc1nc2c([nH]1)c(=O)n(C)c(=O)n2CC(C)C	2.7e+06 cps
O=c1[nH]c2cc(C(F)(F)F)ccc2n1-c1cc(C(F)(F)F)ccc1O	2.6e+06 cps
O=C1N=C(O)CN1/N=C/c1ccc(-c2ccc([N+](=O)[O-])cc2)o1	3e+06 cps
Cn1c(=O)[nH]c2ncn(C)c2c1=O	2.8e+06 cps
CNC[C@H](O)c1cccc(O)c1	2.3e+06 cps
C=CC[C@H](N)C(=O)O	2.5e+06 cps
Cc1c(C)c2c(c(C)c1O)CCC(C)(CN1CCN(c3cc(N4CCCC4)nc(N4CCCC4)n3)CC1)O2 (stereo not given)	2.6e+06 cps
COc1[nH]c2ccc(F)cc2c1C(=O)OCC1CCN(CCNS(C)(=O)=O)CC1	3e+06 cps
NCCCCCCCCCCN	2.6e+06 cps
CN1C2CCC1CC(OC(=O)c1c[nH]c3ccccc13)C2 (stereo not given)	2.3e+06 cps
CNC(=O)[C@H]1O[C@@H](n2cnc3c(NCc4ccc(N)cc4)ncnc32)C(O)[C@H]1O (stereo not given in full)	2.7e+06 cps
CCCCCCCCCCCCCCCC(=O)NCC(COP(=O)([O-])OCC[N+](C)(C)C)OCC (stereo not given)	1.9e+06 cps (active)
OCC1NC[C@@H](O)C(O)[C@@H]1O (stereo not given in full)	2.4e+06 cps
CCSC(N)=Nc1ccc(C(F)(F)F)cc1	2.3e+06 cps
O=C(c1ccccc1)c1ccc2n1CCC2C(=O)O (stereo not given)	2.9e+06 cps
O=C(c1ccc(F)cc1)C1CCN(CCn2c(=O)[nH]c3ccccc3c2=O)CC1	1.7e+06 cps (active)
O=c1[nH]c2cc([N+](=O)[O-])c([N+](=O)[O-])cc2[nH]c1=O	3e+06 cps
N[C@@H](CCC(=O)N[C@H](CSN=O)C(=O)NCC(=O)O)C(=O)O	2.5e+06 cps
Oc1ccc(O)cc1	2.9e+06 cps
COc1ccccc1N1CCN(CCCCNS(=O)(=O)c2cccc3c(N(C)C)cccc23)CC1	2.1e+06 cps
Cc1cc(N)c2ccccc2[n+]1CCCCCCCCCCCCCC[n+]1c(C)cc(N)c2ccccc21	3e+06 cps

SMILES	luminescence
CC(C)(C)NCC(O)c1cc(O)cc(O)c1 (stereo not given)	2.3e+06 cps
NC(C(=O)N[C@@H]1C(=O)N2C(C(=O)O)=C(Cl)CS[C@H]12)c1ccccc1 (stereo not given in full)	2.8e+06 cps
C[C@@H]1C(=O)NC2=Nc3cccc(Cl)c3CN21	2.4e+06 cps
COc1ccc(-c2ccc(N)[n+](CCCC(=O)O)n2)cc1	2.3e+06 cps
Oc1cc(O)c2c(c1)O[C@H](c1ccc(O)c(O)c1)[C@@H](O)C2	2.8e+06 cps
NCCc1cnc[nH]1	3.3e+06 cps
C[C@]12CC[C@@H]3c4ccc(O)cc4CC[C@H]3[C@@H]1CC[C@@H]2O	2.9e+06 cps
Cc1ccccc1N1CCN(S(=O)(=O)C[C@]23CCC(CC2NC(=O)[C@@H](N)CCS(C)(=O)=O)C3(C)C)CC1 (stereo not given in full)	2.6e+06 cps
O=C(O)C1=CC(=C(c2ccc(O)c(C(=O)O)c2)c2ccc(O)c(C(=O)O)c2)C=CC1=O	1.2e+06 cps (active)
COc1ccccc1N1CCN(CCCCNC(=O)c2ccc3ccccc3c2)CC1	2.7e+06 cps
O=C1NC(c2cccc([N+](=O)[O-])c2)=CCN1c1ccccc1O	3e+06 cps
Cc1cc(C)c(NC(=O)C[C@H](CC(=O)O)c2cccc3ccccc23)c(C(=O)N2CCC3(CCCC3)CC2)c1	2.4e+06 cps
CC(CCc1ccccc1)NCC(O)c1ccc(O)c(C(N)=O)c1 (stereo not given)	2.8e+06 cps
NCC(O)c1ccc(O)c(O)c1 (stereo not given)	2.7e+06 cps
CC(C)NC[C@@H](O)c1ccc(O)c(O)c1	2.5e+06 cps
C[C@H]1CC2C3CCC4=CC(=O)C=C[C@]4(C)[C@@]3(Cl)[C@@H](O)C[C@]2(C)[C@@]1(O)C(=O)CO (stereo not given in full)	2.6e+06 cps
O=C(O)c1cc(=O)cc(C(=O)O)[nH]1	2.7e+06 cps
O=C(O)CC1CCCc2ccccc2C1O (stereo not given)	2.7e+06 cps
N#Cc1cc2nc(O)c(O)nc2cc1[N+](=O)[O-]	2.8e+06 cps
CCCCCCCCCCCCCCCCCCOC[C@H](COP(=O)([O-])OCC[N+](C)(C)C)OC	2.6e+06 cps
CCCCCCCCCCCCCCCCOCC(COCC(F)(F)F)OP(=O)(O)OCO (stereo not given)	2.4e+06 cps
CCCCN1CCC(COC(=O)c2cc(Cl)c(N)c3c2OCCO3)CC1	2.2e+06 cps

SMILES	luminescence
Nn1nnc2ccccc21	2.9e+06 cps
CCCCOC(=O)NS(=O)(=O)c1sc(CC(C)C)cc1-c1ccc(Cn2c(CC)nc3c(C)cc(C)nc32)cc1	2.5e+06 cps
CC1(C)C(=O)N(CCN2CCC(C(=O)c3ccc(F)cc3)CC2)c2ccccc21	2.6e+06 cps
CCCCOc1cc(CC2CNC(=O)N2)ccc1OC (stereo not given)	2.5e+06 cps
Cc1nc2n(c(=O)c1CCN1CCC(c3noc4cc(F)ccc34)CC1)CCCC2	2.6e+06 cps
NC(N)=NCCSSCCN=C(N)N	3e+06 cps
CN(C)c1nc(N)c(C(=O)N=C(N)N)nc1Cl	2.5e+06 cps
c1ccc(-c2ccccn2)nc1	2.6e+06 cps
CC1(NCC(O)COc2cccc3[nH]ccc23)CCC(C(C)(C)NC(=O)CBr)CC1 (stereo not given)	2.2e+06 cps
CCCC1O[C@@H]2C[C@H]3[C@@H]4CCC5=CC(=O)C=C[C@]5(C)[C@H]4[C@@H](O)C[C@]3(C)[C@]2(C(=O)CO)O1 (stereo not given in full)	2.4e+06 cps
CN(C)CCC(c1ccc(Cl)cc1)c1ccccn1 (stereo not given)	2.6e+06 cps
O=C(O)C1=CCCNC1	2.8e+06 cps
CCCCCCCCCC[Si](C)(C)CCC(=O)NC(Cc1ccc(C)cc1)c1ccccc1 (stereo not given)	2.8e+06 cps
C=C[C@H]1CN2CCC1C[C@@H]2[C@@H](O)c1ccnc2ccc(OC)cc12 (stereo not given in full)	2.3e+06 cps
O=C(Nc1ccccc1)c1cc([N+](=O)[O-])ccc1Cl	2.6e+06 cps
O=C(O)CNC(=O)C(CS)Cc1ccccc1 (stereo not given)	2.3e+06 cps
N#CC(Cc1ccc(O)c(O)c1)C(=O)N1CCc2ccccc21 (stereo not given)	2.2e+06 cps
O=c1onc2cnc3ccccc3n12	2.2e+06 cps
O=C(O)c1cc(=O)c2ccc(Cl)cc2[nH]1	2.8e+06 cps
Cn1cnc2c(NC3CCCC3)ncnc21	2.5e+06 cps
CNCCNS(=O)(=O)c1cccc2cnccc12	2.6e+06 cps
O=C(OCCN1CCCCC1)c1c[nH]c2ccccc12	2.9e+06 cps

SMILES	luminescence
CC1(C)CCC=[N+]1[O-]	2.6e+06 cps
CC(N)C1CCC(C(=O)Nc2ccncc2)CC1 (stereo not given)	2.8e+06 cps
CC[N+](C)(C)Cc1ccccc1Br	2.5e+06 cps
Cc1ccc(C(=O)O[C@H](C(=O)O)[C@H](OC(=O)c2ccc(C)cc2)C(=O)O)cc1 (tested in a mixture with another compound)	2.5e+06 cps
NCCS	2.4e+06 cps
CCNC(=O)[C@H]1O[C@@H](n2cnc3c(N)nc(NCCc4ccc(CCC(=O)O)cc4)nc32)C(O)[C@H]1O (stereo not given in full)	2.4e+06 cps
CC(=O)N[C@H](C(=O)O)C(C)(C)SN=O	2.5e+06 cps
Nc1ncnc2c1nc(Sc1ccc(Cl)cc1)n2C1OC2COP(=O)(O)O[C@@H]2[C@@H]1O (stereo not given in full)	2.7e+06 cps
NCCCCCCNS(=O)(=O)c1cccc2c(Cl)cccc12	2.8e+06 cps
CC(C)OC(=O)C(C)(C)Oc1ccc(C(=O)c2ccc(Cl)cc2)cc1	2.9e+06 cps
CCCCCCCCCCCCCCCCCC(=O)NCC(COP(=O)([O-])OCC[N+](C)(C)C)OCC (stereo not given)	2.8e+06 cps
CCC1(O)CC2CN(CCc3c([nH]c4ccccc34)[C@@](C(=O)OC)(c3cc4c(cc3OC)N(C)C3[C@]45CCN4CC=C[C@@](CC)([C@@H](OC(C)=O)[C@]3(O)C(=O)OC)[C@H]45)C2)C1 (stereo not given in full)	2.4e+06 cps
Fc1ccc([C@@H]2CCNC[C@H]2COc2ccc3c(c2)OCO3)cc1	2.9e+06 cps
O=C(O)/C=C/c1cnc[nH]1	2.2e+06 cps
C#C[C@]1(O)CC[C@H]2[C@@H]3CCC4=Cc5oncc5CC4(C)[C@H]3CCC21C (stereo not given in full)	3e+06 cps
COC(=O)C(N)Cc1ccc(Cl)cc1 (stereo not given)	2.2e+06 cps
CCN1CCc2nc(N)oc2CC1	2.6e+06 cps
CN1CCCC1CCOC(C)(c1ccccc1)c1ccc(Cl)cc1 (stereo not given)	2.5e+06 cps
C[C@]12CCC(=O)C=C1CC[C@@H]1[C@@H]2C(=O)C[C@@]2(C)[C@H]1CC[C@]2(O)C(=O)CO	2.3e+06 cps
